# ± gives the standard deviation.
# System: MILI (PIWIL2) piRISC loaded with L1MC piRNA (26 nt)
# Assay: pre-steady-state target cleavage rate (min^-1); guide: L1MC piRNA 5'p-UAACUAAAUACUAUGCAAGCUGUAGG; MIWI and MILI are mouse PIWI proteins and EfPiwi is from a freshwater sponge; tags in brackets are library labels; higher = faster piRNA-guided slicing of the target
# Conditions: auxiliary factor: 500 nM mouse GTSF1
# Procedure, shortened: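 The pre-steady-state cleavage rate was obtained by Cleave-'n-Seq with a burst-and-steady-state fit. A transcribed, DNA-blocked target RNA library (0.1 nM) was mixed with 1 nM active affinity-purified piRISC carrying one synthetic guide, with or without 500 nM GTSF1 partner protein, in HEPES–potassium acetate buffer at 33 °C for 0–8 or 0–960 min. Uncleaved targets were sequenced and normalised to depth and to weakly complementary targets, with three trials pooled and k3 capped at 0.0001 min^-1.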
row,Sequence,pre-steady-state target cleavage rate
1,UCCUGGAACAGCAUGCAUAGUAAUUAGUUA,0.225 ± 0.017
2,UCCUGCUACACCUUGCAUAGUUUUUAGUUA,0.0358 ± 0.01
3,UCCUGGAACAGCUUGCAAAGUAUAUAGUUA,0.116 ± 0.013
4,UCCUGGAACAGGUUGCAUAGUAUUUUGUUA,0.132 ± 0.018
5,UCCUGGUACAGCUCGCAUAGUAUUUAGUUA,0.262 ± 0.023
6,UCCUGGAUCAGCUAGCUUAGUAUUUAGUUA,0.214 ± 0.018
7,UCCUGGAUGAGGUUGCAUAGUAAUUAGUUA,0.117 ± 0.032
8,UCCUCCUACACGAUGCAUAGUAUUUAGUUA,0.267 ± 0.011
9,UCCUGGAACAGCUUGCAUAGUAUUUAGGUUA,0.23 ± 0.041
10,UCCUCCUACAGCUUGCAUAGUAGUUUAGUUA,0.23 ± 0.022
11,UCCUGGAUGAGCAUGCAAAGUAUUUAGUUA,0.056 ± 0.011
12,UCCUGGUACAGCUUGCUUAGUUUUUAGUUA,0.0347 ± 0.011
13,UCCUGGAUGUCCUUGCAUAGUAUUUAGAUA,0.118 ± 0.018
14,UCCUGGUAGUGCUUGCAUAGUAUUUAGUAA,0.191 ± 0.032
15,UCCUGGUACAGGUUGGAUAGUAUUUAGUUA,0.303 ± 0.043
16,UCCUGGAUCAGCUAGCAUAGUAAUUAGUUA,0.152 ± 0.015
17,UCCUCCUACAGCUAGCUUAGUAUUUAGUUA,0.206 ± 0.017
18,UCCUGCUACAGGUUGCAUAGUAUUUUGUUA,0.165 ± 0.028
19,UCCUGCUACAGCAUGCAAAGUAUUUAGUUA,0.163 ± 0.015
20,UCCUCCUACAGCUUGCAUAGUUAUUUAGUUA,0.0152 ± 0.0067

row,Sequence,pre-steady-state target cleavage rate
1,UCCUGGAACAGCUUGCAGAGUAUUUAGUUA,0.193 ± 0.019
2,UCCUCCUACAGGUUGCAUAGUAUUUAGUAA,0.233 ± 0.017
3,UCCUGGAAUAGCUUGCAUAGUAUUUAGUUA,0.221 ± 0.015
4,UCCUGCUACAGCGUUGCAUAGUAUUUAGUUA,0.267 ± 0.018
5,UCCUCCUACAGGUUGCAUAGUAUUAAGUUA,0.212 ± 0.027
6,UCCUGGAUCAGCAUGCAUUGUAUUUAGUUA,0.15 ± 0.014
7,UCCUGCUCCAGCUUGCAUAGUAUUUAGUUA,0.256 ± 0.017
8,UCCUCCUACAGCUUGCAUAGUAUUUAGUUUA,0.333 ± 0.019
9,UCCUCCUACUAGCUUGCAUAGUAUUUAGUUA,0.13 ± 0.013
10,UCCUGAUACAGCUUGCAUAGUAUUUAGUUA,0.269 ± 0.02
11,UCCUGGAACAGCUUGCAUAGUAUUUAGUCA,0.224 ± 0.024
12,UCCUCCUUGUGCUUGCAUAGUAUUUAGUUA,0.157 ± 0.012
13,UCCUCCUUCAGCUUGCUUAGUAUUUAGUUA,0.286 ± 0.015
14,UCCUGGAUGUCCCUGCAUAGUAUUUAGUUA,0.085 ± 0.014
15,UCCUCCUACAGCUUCGCAUAGUAUUUAGUUA,0.282 ± 0.015
16,UCCUGGAUGAGCUUGCUUAGUAUUUAGUUA,0.17 ± 0.01
17,UCCUGGAACAGGUUGCAUAGUAAUUAGUUA,0.206 ± 0.017
18,UCCUGGAACAGCUUGCAUAGUAUUAUAGUUA,0.149 ± 0.024
19,UCCUGGAACAGCUGUGCAUAGUAUUUAGUUA,0.206 ± 0.015
20,UCCUGGAUGAGCUUGCAUAGUAGUUUAGUUA,0.115 ± 0.022

# Same assay, conditions: auxiliary factor: none (no GTSF1)
row,Sequence,pre-steady-state target cleavage rate
1,UCCUGGAACAGCAUGCAUAGUAAUUAGUUA,0.00873 ± 0.0024
2,UCCUGCUACACCUUGCAUAGUUUUUAGUUA,0.00475 ± 0.0022
3,UCCUGGAACAGCUUGCAAAGUAUAUAGUUA,0.00404 ± 0.0021
4,UCCUGGAACAGGUUGCAUAGUAUUUUGUUA,0.00924 ± 0.0022
5,UCCUGGUACAGCUCGCAUAGUAUUUAGUUA,0.0138 ± 0.0045
6,UCCUGGAUCAGCUAGCUUAGUAUUUAGUUA,0.00868 ± 0.002
7,UCCUGGAUGAGGUUGCAUAGUAAUUAGUUA,0.00411 ± 0.0022
8,UCCUCCUACACGAUGCAUAGUAUUUAGUUA,0.00666 ± 0.0022
9,UCCUGGAACAGCUUGCAUAGUAUUUAGGUUA,0.00413 ± 0.0032
10,UCCUCCUACAGCUUGCAUAGUAGUUUAGUUA,0.007 ± 0.0022
11,UCCUGGAUGAGCAUGCAAAGUAUUUAGUUA,0.00571 ± 0.002
12,UCCUGGUACAGCUUGCUUAGUUUUUAGUUA,0.00709 ± 0.0023
13,UCCUGGAUGUCCUUGCAUAGUAUUUAGAUA,0.00265 ± 0.0023
14,UCCUGGUAGUGCUUGCAUAGUAUUUAGUAA,0.00505 ± 0.0031
15,UCCUGGUACAGGUUGGAUAGUAUUUAGUUA,0.00912 ± 0.0032
16,UCCUGGAUCAGCUAGCAUAGUAAUUAGUUA,0.00502 ± 0.0022
17,UCCUCCUACAGCUAGCUUAGUAUUUAGUUA,0.00491 ± 0.0019
18,UCCUGCUACAGGUUGCAUAGUAUUUUGUUA,0.00477 ± 0.0031
19,UCCUGCUACAGCAUGCAAAGUAUUUAGUUA,0.00807 ± 0.0029
20,UCCUCCUACAGCUUGCAUAGUUAUUUAGUUA,0.00383 ± 0.0024

row,Sequence,pre-steady-state target cleavage rate
1,UCCUGGAACAGCUUGCAGAGUAUUUAGUUA,0.00795 ± 0.0019
2,UCCUCCUACAGGUUGCAUAGUAUUUAGUAA,0.00603 ± 0.0015
3,UCCUGGAAUAGCUUGCAUAGUAUUUAGUUA,0.0149 ± 0.0032
4,UCCUGCUACAGCGUUGCAUAGUAUUUAGUUA,0.01 ± 0.0033
5,UCCUCCUACAGGUUGCAUAGUAUUAAGUUA,0.00545 ± 0.0022
6,UCCUGGAUCAGCAUGCAUUGUAUUUAGUUA,0.00792 ± 0.0027
7,UCCUGCUCCAGCUUGCAUAGUAUUUAGUUA,0.00969 ± 0.0026
8,UCCUCCUACAGCUUGCAUAGUAUUUAGUUUA,0.0143 ± 0.0034
9,UCCUCCUACUAGCUUGCAUAGUAUUUAGUUA,0.00589 ± 0.002
10,UCCUGAUACAGCUUGCAUAGUAUUUAGUUA,0.00917 ± 0.0027
11,UCCUGGAACAGCUUGCAUAGUAUUUAGUCA,0.00732 ± 0.0022
12,UCCUCCUUGUGCUUGCAUAGUAUUUAGUUA,0.00963 ± 0.002
13,UCCUCCUUCAGCUUGCUUAGUAUUUAGUUA,0.00762 ± 0.002
14,UCCUGGAUGUCCCUGCAUAGUAUUUAGUUA,0.00467 ± 0.0023
15,UCCUCCUACAGCUUCGCAUAGUAUUUAGUUA,0.00644 ± 0.0025
16,UCCUGGAUGAGCUUGCUUAGUAUUUAGUUA,0.00685 ± 0.0025
17,UCCUGGAACAGGUUGCAUAGUAAUUAGUUA,0.0075 ± 0.0018
18,UCCUGGAACAGCUUGCAUAGUAUUAUAGUUA,0.00335 ± 0.0027
19,UCCUGGAACAGCUGUGCAUAGUAUUUAGUUA,0.00954 ± 0.0024
20,UCCUGGAUGAGCUUGCAUAGUAGUUUAGUUA,0.0138 ± 0.0039

# From the supplement of paper PMC10338343
